The text below walks through data of PubChem BioAssay AID463173 (ICCB-Longwood Screening Facility, Harvard Medical School, 2010).

In all, about 52,000 compounds went through this assay and about 4,300 (8.3%) were called active. The sample holds actives, similar compounds and a random draw of the others, so the mix is not that of the screen. No stated cut-off is given here; in the data, active means survival mostly below about 52% (no sharp cut-off); inactive means mostly above about 56%.

The experiment deals with DeltatarO mutant. The experiment is described as follows: S. aureus survival, RN4220 and DeltatarO strains – OD600, teichoic acid synthesis inhibitors, primary screen (AID 463173). The settings on record: S. aureus RN4220 wild type/DeltatarO growth, OD600, 18 h, active compounds read low, screened at 18.75 µg/mL (by protocol).
For the compound `COc1ccc(-c2cn(-c3ccc(C)cc3)c(S(=O)(=O)CC(=O)Nc3ccc(F)cc3)n2)cc1`, the survival is 150% (inactive).
Under `COc1ccccc1CNC(=O)Cn1nc(C)n2cccc2c1=O` stands 94% (inactive); under `O=C(NC1CCCCC1)c1ccc(CSc2nc3cccnc3n2Cc2ccccc2F)cc1`, 93% (inactive).
Then `Cc1ccc(-c2nc(NC(=O)CSc3ncnc4sc5c(c34)CCC(C)C5)ns2)cc1` (configuration not stated), with 69% (inactive).
Then `CC1CCN(c2nc3ccc(C(=O)NCc4ccccc4)cc3s2)CC1`, with 77% (inactive); and `COc1ccc(C(=O)Nc2nc3c(s2)CCCC3)cc1Cl`, with 53% (inactive); and `O=C(O)c1c2c(nc3ccc(S(=O)(=O)N4CCC(C(=O)NCc5ccc(Cl)cc5)CC4)cc13)CCCC2`, with 90% (inactive).
In the case of `Cc1nc2ccccn2c(=O)c1NC(=O)c1cccc(F)c1`, the survival was 71% (inactive).
Under `CCOc1ccccc1N1CC(c2nc3ccccc3n2CCCOc2ccc(OC)cc2)CC1=O` (configuration not stated) stands 78% (inactive).
Under `CC(NC(=O)C1CCN(C(=O)N2CCOc3ccc(Cl)cc32)CC1)c1ccccc1` (configuration not stated) stands 50% (inactive).
Under `CN1CCN(C(=S)NCC2CCCO2)CC1` (configuration not stated) stands 64% (inactive); under `CN(Cc1ccccc1)S(=O)(=O)c1ccc(F)c(C(=O)Nc2cccc(Cl)c2Cl)c1`, 134% (inactive).
Regarding `Cc1ccccc1C(=O)Nc1ccccc1C(=O)OCc1cc(=O)n2ccsc2n1`, the survival was 77% (inactive).
With `Cc1ccc(NC(=O)c2c(NC(=O)Cc3ccccc3)sc3c2CCCC3)cc1`, the survival is 28% (active).
Regarding `Cc1ccc(Cn2c(CCNC(=O)c3cccc(C)c3)nc3ccccc32)cc1`, the survival is 60% (inactive).
Then `CCCN(CCC)c1cc(C)nc2nc(-c3ccc(C(C)(C)C)cc3)nn12`, with 103% (inactive); and `Oc1cccc(-c2nc3ncccn3c2Nc2cccc(C(F)(F)F)c2)c1`, with 62% (inactive).
As to `COc1cc(OC)c(OC)cc1CN1CCc2nc(N3CCN(c4ccccc4F)CC3)ncc2C1`, the survival is 72% (inactive).
On to `CCCn1c2ccccc2c2cnn(CC(=O)N3CCC(C)CC3)c(=O)c21`, for which the survival is 76% (inactive).
In the case of `COc1ccc(OC)c(NC(=O)c2cc3c(n(-c4ccc(Cl)cc4)c2=O)CC(C)(C)CC3=O)c1`, the survival was 69% (inactive).
Consider `c1ccc(CCn2nnnc2CN2CCCc3ccccc32)cc1`, for which the survival was 93% (inactive).
Then `N#C/C(=C\c1ccc(Cl)cc1Cl)c1nc(-c2cccc(Cl)c2)cs1`, with 79% (inactive); and `O=c1c2cn[nH]c2nc(SCc2c(F)cccc2F)n1-c1ccc(Cl)cc1`, with 91% (inactive).
Then `CCC(CC)C(=O)N1CCc2cc(OC)c(OC)cc2C1COc1ccc2c(C)cc(=O)oc2c1` (configuration not stated), with 83% (inactive).
Under `Cc1ccc(C)c2sc(N3CCN(C(=O)c4ccco4)CC3)nc12` stands 134% (inactive); under `Cc1ccc(-n2c(=O)c3c4c(sc3n(CC(=O)Nc3cccc(Cl)c3)c2=O)CCCCC4)cc1C`, 105% (active); under `O=C(CCn1cnc2onc(-c3ccc(F)cc3)c2c1=O)N1CCN(c2ccccc2F)CC1`, -4% (active).
Take `CC(C)(C)C1CCc2c(sc3nc(-c4cc5cc(Cl)ccc5oc4=O)[nH]c(=O)c23)C1` (configuration not stated): the survival was 83% (inactive).
Then `COc1ccccc1CNc1ccc(-c2nc(-c3ccccn3)no2)cc1[N+](=O)[O-]`, with 43% (active); and `Cc1ccc(N2CCN(C(=O)C3CCN(c4ncnc5c4nc4n5CCCCC4)CC3)CC2)c(C)c1`, with 79% (inactive); and `COc1ccc(CCNc2nc3c(c(=O)n(C)c(=O)n3C)n2Cc2ccccc2Cl)cc1OC`, with 75% (inactive).
Under `Cc1nn(-c2ccc(Cl)cc2)c2nc(-c3cccnc3)cc(C(F)(F)F)c12` stands 39% (active).
Regarding `O=C(NCCc1ccccc1)C1CCN(Cc2cc3ccccc3n2Cc2ccccc2)CC1`, the survival is 79% (inactive).
Under `COc1ccc(-c2noc(CNC(=O)COc3cccc(C)c3C)n2)cc1` stands 51% (inactive); under `Cc1[nH]c2ccccc2c1C1(O)C(=O)Nc2ccc(Cl)cc21` (configuration not stated), 66% (inactive); under `Cc1ccc2onc(CC(=O)N3CCN(c4cccc(Cl)c4)CC3)c2c1`, 83% (inactive).
Then `COC(=O)C(NC(=O)CC(C)C)(Nc1nc2c(s1)CCCC2)C(F)(F)F` (configuration not stated), with 120% (inactive); and `Cc1ccc(S(=O)(=O)CC(=O)Nc2sc3c(c2C#N)CCCC3)cc1`, with 119% (inactive).
Under `COC(=O)c1cc2sccc2n1Cc1ccc(F)cc1Cl` stands 65% (inactive); under `CC1CCCCN1C(=O)c1cccc(C(=O)N2CCCCC2C)c1` (configuration not stated), 80% (inactive).
Turning to `COc1ccc(/C=C/c2nc(C#N)c(N3CCN(c4ccccc4)CC3)o2)cc1OC`, the survival was 88% (inactive).
Under `COc1ccc(C2=NC(c3ccncc3)=Nc3ccc(Br)cc3N2)cc1` stands 82% (inactive); under `CCCOc1ccc(-c2nc(N3CCCCC3)c3ccccc3n2)cc1`, -2% (active).
On to `CCOc1ccc(C(=O)Nc2ccc3nc(SCc4ccccc4)sc3c2)cc1`, for which the survival is 91% (inactive).
Then `COc1ccc(NS(=O)(=O)c2cc(-c3onc(C)c3C)ccc2C)c(OC)c1`, with 89% (inactive); and `COc1cccc(-c2nc(S(=O)(=O)c3ccccc3)c(NCc3ccccc3)o2)c1`, with 61% (inactive); and `COc1ccccc1C(=O)c1cn(CC(=O)Nc2ccccc2F)c2nc(C)ccc2c1=O`, with 71% (inactive).
Regarding `CCOC(=O)c1cccc(NC(=O)Cc2ccc(NC(=O)N3CCCCc4ccccc43)cc2)c1`, the survival was 76% (inactive).
Under `CCc1ccc(C2C(C(=O)Nc3ccccc3OC)=C(C)Nc3nc(SCc4ccccc4)nn32)cc1` (configuration not stated) stands 76% (inactive); under `COc1ccc(NC(=O)c2c(NC(=O)COc3ccccc3)sc3c2CCC(C)C3)cc1` (configuration not stated), 120% (inactive).
Under `CCOc1ccc(CCNC(=O)Cn2ccc3cc(S(=O)(=O)N4CCCCCC4)ccc32)cc1` stands 126% (inactive).
Then `CSc1cccc(NS(=O)(=O)c2ccc3[nH]cc(C(=O)N4CCCC4)c(=O)c3c2)c1`, with 91% (inactive); and `Cc1ccc(C)c(CSc2cn(CCNC(=O)c3ccccc3F)c3ccccc23)c1`, with 35% (active); and `O=C(NCCc1ccc(Cl)cc1)c1ccc2c(c1)N(Cc1c(F)cccc1Cl)C(=O)CS2`, with 44% (active).
As for `CCCc1cc(=O)oc2cc(C)c3c(-c4ccccc4)c(C)oc3c12`, the survival is -10% (active).
Under `CCOc1ccccc1CNC(=O)c1ccc2nc(Cc3ccc(OC)cc3)oc2c1` stands 73% (inactive).
Under `Cc1oc(-c2ccc(C(=O)NCc3ccccc3)cc2)nc1CS(=O)(=O)c1ccccc1` stands 88% (inactive).
On to `CC(C)c1nnc(N2C(=O)c3oc4ccccc4c(=O)c3C2c2ccccc2F)s1` (configuration not stated), for which the survival was 64% (inactive).
Consider `O=C(NCc1ccco1)c1ccc2c(c1)N(Cc1ccccc1)C(=O)c1ccccc1S2(=O)=O`, for which the survival is 68% (inactive).
Under `CCOc1ccc2oc(=O)cc(CN3CCN(C(=O)c4ccc(F)cc4)CC3)c2c1` stands 31% (active); under `Cc1cc(OCCn2cc(C(=O)c3ccco3)c3ccccc32)ccc1Cl`, 53% (inactive).
As to `CC1CCN(C(=O)c2c(NC(=O)c3ccccc3F)sc3c2CCC(C(C)(C)C)C3)CC1` (configuration not stated), the survival was -4% (active).
Regarding `COCC(=O)NCc1nc2cccnc2n1Cc1ccc(F)cc1`, the survival is 60% (inactive).
Under `CCC(=O)N1CCc2cc(S(=O)(=O)NC(CC(C)C)C(=O)NCc3ccc(F)cc3)ccc21` (configuration not stated) stands 80% (inactive); under `CSc1ncc(C(=O)NCc2ccccc2F)c(-c2ccccc2)n1`, 112% (inactive); under `Cc1ccc(N2CCN(c3nc4ccccc4c4nnc(C)n34)CC2)c(C)c1`, 101% (inactive).
In the case of `COc1ccccc1OC(C)C(=O)Nc1cccc(-c2nc3ccccc3o2)c1` (configuration not stated), the survival was 18% (active).
